Results reported in PubChem BioAssay (NCI).
The panel holds about 83,000 compounds, 20% with a hit somewhere; the sample as a whole holds those more often.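 Step 1: grow cells in 96-well plates. Step 2: add test compound at a single concentration. Step 3: incubate 48 h. Step 4: record percent growth.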 Activity calls are given as the source filed them. How the source made its calls: active means growth percent below 10; inactive means the rest.

Test system: SF-295 CNS
Assay: NCI-60 one-dose screen, 48 h (100 = growth as untreated, 0 = no growth, -100 = all killed)
Details: 10 µM unless noted

Row | Structure (SMILES) | growth
1 | CC(=O)O[C@H]1C(=O)[C@@]2(C)[C@H]([C@H](OC(=O)c3ccccc3)[C@]3(O)C[C@H](OC(=O)[C@H](OC(=O)OCC4COC(C)(C)O4)[C@@H](NC(=O)c4ccccc4)c4ccccc4)C(C)=C1C3(C)C)[C@]1(OC(C)=O)CO[C@@H]1C[C@@H]2O (stereo partly drawn) | 17.5% (inactive)
2 | CC[C@H](C)[C@H](NC(=O)C12CC(NC(C)=O)(C1)C2)C(=O)N(C)[C@H](C[C@@H](OC(C)=O)c1nc(C(=O)N[C@@H](Cc2ccccc2)C[C@H](C)C(=O)OC)cs1)C(C)C | 18.7% (inactive)
3 | CCn1cnc2c(Nc3cccc(Cl)c3)nc(N[C@@H]3CCCC[C@@H]3N)nc21 | 9.85% (active)
4 | O=C(O)C1C(C(=O)O)C2(Cl)C(Cl)=C(Cl)C1(Cl)C2(Cl)Cl.[Hg] (stereo not drawn) | 95.2% (inactive)
5 | CC[C@H](C)[C@H](NC(=O)[C@H]1CCCCN1C)C(=O)N(C)[C@H](C[C@@H](OC(C)=O)c1nc(C(=O)N[C@@H](Cc2ccccc2)C[C@H](C)C(=O)OC)cs1)C(C)C | 2.06% (active)
6 | CN1C(=O)C(=Cc2cn(CCCCCCn3c4ccccc4c(=O)c4ccccc43)c3ccccc23)C(=O)N(C)C1=O | 95% (inactive)
7 | CC(C)(C)C(=O)OCOP(=O)(OCOC(=O)C(C)(C)C)C1CCCN(O)C1=O (stereo not drawn) | 54% (inactive)
8 | COC(=O)[C@@H](C)C[C@H](Cc1ccc2ccccc2c1)NC(=O)c1csc([C@@H](C[C@H](C(C)C)N(C)C(=O)[C@@H](NC(=O)[C@H]2CCCCN2C)C(C)C)OC(C)=O)n1 | 56.7% (inactive)
9 | C=C1C(=O)O[C@H]2[C@H]1CC/C(COC(=O)C(=O)c1cn(Cc3ccccc3)c3ccccc13)=C\CC[C@@]1(C)O[C@@H]21 | 18.8% (inactive)
10 | CN(CCCCN(C)CCOS(C)(=O)=O)CCOS(C)(=O)=O | 109% (inactive)
11 | NC(=O)CNc1ccc([As]=[As]c2ccc(NCC(N)=O)cc2)cc1 (stereo not drawn) | 94% (inactive)

Test system: SF-539 CNS
Assay: as above
Details: 10 µM unless noted

Row | Structure (SMILES) | growth
12 | O=NN1CCCc2cccc(O)c21 | -32.8% (active)
13 | Fc1ccc2c(c1)c(-c1nc(-c3c[nH]c4ncccc34)cs1)cn2CCN1CCOCC1 | 55.1% (inactive)
14 | CC(=O)Nc1nc2c(s1)CC[C@@]1(C)C2=CC[C@H]2[C@@H]3CC[C@H](O)[C@@]3(C)CC[C@@H]21 | 8.5% (active)
15 | CN(C)CC(C(=O)Cc1ccccc1)c1ccccc1 (stereo not drawn) | 5.03% (active)
16 | CCOC(=O)[C@@H](C)C[C@H](Cc1ccccc1)NC(=O)c1csc([C@@H](C[C@H](C(C)C)N(C)C(=O)[C@H](CCC(C)C)NC(=O)[C@H]2CCCCN2C)OC(C)=O)n1 | -10.2% (active)
17 | CCCCCCCCCCCCCCCCCC1OC[C@H](COC(=O)O[C@@H](C(=O)O[C@H]2C[C@@]3(O)[C@@H](OC(=O)c4ccccc4)[C@@H]4[C@]5(OC(C)=O)CO[C@@H]5C[C@H](O)[C@@]4(C)C(=O)[C@H](OC(C)=O)C(=C2C)C3(C)C)[C@@H](NC(=O)c2ccccc2)c2ccccc2)O1 (stereo partly drawn) | 43.3% (inactive)
18 | c1cnc2[nH]cc(-c3csc(-c4cn(CCCCN5CCCCC5)c5ccccc45)n3)c2c1 | 86.5% (inactive)
19 | C=C1C[C@](OC)([C@H](O)C(=O)N[C@@H](OC)[C@@H]2C[C@@H](O)C(C)(C)[C@@H](C[C@@H](COC)OC)O2)O[C@H](C)[C@@H]1C | -65.9% (active)
20 | O=C(Nc1ccc(O)cc1)C(Cl)(Cl)Cl | 93.1% (inactive)
21 | Cc1c(NS(=O)(=O)c2ccccc2)ccc([N+](=O)[O-])c1Cl | 67.4% (inactive)
22 | CCCCN1CCCC[C@@H]1C(=O)N[C@H](C(=O)N(C)[C@H](C[C@@H](OC(C)=O)c1nc(C(=O)NC2CCC(C(=O)OC)CC2)cs1)C(C)C)C(C)C (stereo partly drawn) | -5.06% (active)
23 | Cn1cc(-c2csc(-c3cn(CCCCN4CCCCC4)c4ccc(F)cc34)n2)c2cccnc21 | 75.3% (inactive)
24 | CC1=C(CN)C2=C(C)C3(CC3)[C@@](C)(O)C(=O)C2=C1 | 94.8% (inactive)
25 | CC(=O)O[C@H]1C(=O)[C@@]2(C)[C@H]([C@H](OC(=O)c3ccccc3)[C@]3(O)C[C@H](OC(=O)[C@H](OC(=O)OC[C@H]4COC(C)(C)O4)[C@@H](NC(=O)c4ccccc4)c4ccccc4)C(C)=C1C3(C)C)[C@]1(OC(C)=O)CO[C@@H]1C[C@@H]2O | -13.3% (active)
26 | Cn1cc(-c2csc(-c3cn(CCN4CCOCC4)c4ccc(F)cc34)n2)c2cccnc21 | 61.5% (inactive)
27 | Brc1ccc2c(c1)c(-c1nc(-c3c[nH]c4ncccc34)cs1)cn2CCN1CCOCC1 | 61% (inactive)
28 | COC(=O)[C@@H](C)C[C@H](Cc1ccccc1)NC(=O)c1csc([C@@H](C[C@H](C(C)C)N(C)C(=O)[C@@H](NC(=O)[C@H]2CCCCN2C)C2CCCCC2)OC(C)=O)n1 | -22.3% (active)
29 | CC(=O)OC1CCC2(C)C(CCC3C2CC(=O)C2(C)C3CC(Sc3ccc(N(CCCl)CCCl)cc3)C2C(C)=O)C1 (stereo not drawn) | 13.7% (inactive)
30 | COc1ccc(S(=O)(=O)N(Cc2ccc3c(c2)C=CC(C)(C)O3)c2ccccc2)cc1OC | 97.3% (inactive)

Row | Structure (SMILES) | growth
31 | CC[C@H](C)[C@H](NC(=O)[C@H]1CCCCN1C)C(=O)N(C)[C@H](CC(=O)c1nc(C(=O)N[C@@H](Cc2ccccc2)C[C@H](C)C(=O)O)cs1)C(C)C | 75.8% (inactive)
32 | COC(=O)[C@@H](C)C[C@H](Cc1ccccc1)NC(=O)c1csc([C@@H](C[C@H](C(C)C)N(C)C(=O)[C@@H](NC(=O)C23CC(NC(C)=O)(C2)C3)C2CC2)OC(C)=O)n1 | 42.4% (inactive)
33 | O=C1CC2(CC3(Cl)C(Cl)=C(Cl)C2(Cl)C3(Cl)Cl)C(=O)O1 (stereo not drawn) | 114% (inactive)
34 | C[n+]1c(/C=C/c2ccc(N(CCCl)CCCl)cc2)sc2ccccc21 | 45.4% (inactive)
35 | CC[C@H](C)[C@H](NC(=O)NC(C)(C)C)C(=O)N(C)[C@H](C[C@@H](OC(C)=O)c1nc(C(=O)N[C@@H](Cc2ccccc2)C[C@H](C)C(=O)OC)cs1)C(C)C | 2.57% (active)
36 | CCCCCCCC[N+](C)(CCCCCCCC)CCCCCCCC | -100% (active)
37 | CC(=O)O[C@H]1C(=O)[C@@]2(C)[C@H]([C@H](OC(=O)c3ccccc3)[C@]3(O)C[C@H](OC(=O)[C@H](OC(=O)OC[C@@H]4COC(C)(C)O4)[C@@H](NC(=O)c4ccccc4)c4ccccc4)C(C)=C1C3(C)C)[C@]1(OC(C)=O)CO[C@@H]1C[C@@H]2O | -9.82% (active)
38 | CC(=O)O[C@H]1C(=O)[C@@]2(C)[C@H]([C@H](OC(=O)c3ccccc3)[C@]3(O)C[C@H](OC(=O)[C@H](OC(=O)OCC4COC(C)(C)O4)[C@@H](NC(=O)c4ccccc4)c4ccccc4)C(C)=C1C3(C)C)[C@]1(OC(C)=O)CO[C@@H]1C[C@@H]2O (stereo partly drawn) | 24.9% (inactive)
39 | CC[C@H](C)[C@H](NC(=O)C12CC(NC(C)=O)(C1)C2)C(=O)N(C)[C@H](C[C@@H](OC(C)=O)c1nc(C(=O)N[C@@H](Cc2ccccc2)C[C@H](C)C(=O)OC)cs1)C(C)C | 1.61% (active)
40 | CCn1cnc2c(Nc3cccc(Cl)c3)nc(N[C@@H]3CCCC[C@@H]3N)nc21 | -5.76% (active)
41 | O=C(O)C1C(C(=O)O)C2(Cl)C(Cl)=C(Cl)C1(Cl)C2(Cl)Cl.[Hg] (stereo not drawn) | 102% (inactive)
42 | CC[C@H](C)[C@H](NC(=O)[C@H]1CCCCN1C)C(=O)N(C)[C@H](C[C@@H](OC(C)=O)c1nc(C(=O)N[C@@H](Cc2ccccc2)C[C@H](C)C(=O)OC)cs1)C(C)C | -11.3% (active)
43 | CN1C(=O)C(=Cc2cn(CCCCCCn3c4ccccc4c(=O)c4ccccc43)c3ccccc23)C(=O)N(C)C1=O | 86% (inactive)
44 | CC(C)(C)C(=O)OCOP(=O)(OCOC(=O)C(C)(C)C)C1CCCN(O)C1=O (stereo not drawn) | 27.4% (inactive)
45 | COC(=O)[C@@H](C)C[C@H](Cc1ccc2ccccc2c1)NC(=O)c1csc([C@@H](C[C@H](C(C)C)N(C)C(=O)[C@@H](NC(=O)[C@H]2CCCCN2C)C(C)C)OC(C)=O)n1 | 10.4% (inactive)
46 | C=C1C(=O)O[C@H]2[C@H]1CC/C(COC(=O)C(=O)c1cn(Cc3ccccc3)c3ccccc13)=C\CC[C@@]1(C)O[C@@H]21 | -51.3% (active)
47 | CN(CCCCN(C)CCOS(C)(=O)=O)CCOS(C)(=O)=O | 47.2% (inactive)
48 | NC(=O)CNc1ccc([As]=[As]c2ccc(NCC(N)=O)cc2)cc1 (stereo not drawn) | 0.244% (active)
